Cruzain Triton = inhibitors of Trypanosoma cruzi cruzain with detergent. P25779. purified cruzain, Z-FR-AMC fluorescence, 0.01% Triton. Potency, µM, without a hit: max response, negative = inhibition, usual class: inhibitors. 0.43% of 200,000 active. AID 1478;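 also: potency is read from the fitted curve at half-maximal effect; plate controls were neutral wells for no effect and buffer without enzyme for full effect; nearly all actives have a fitted effect of over 40% in size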
Target sequence (P25779 123-467 limits assumed): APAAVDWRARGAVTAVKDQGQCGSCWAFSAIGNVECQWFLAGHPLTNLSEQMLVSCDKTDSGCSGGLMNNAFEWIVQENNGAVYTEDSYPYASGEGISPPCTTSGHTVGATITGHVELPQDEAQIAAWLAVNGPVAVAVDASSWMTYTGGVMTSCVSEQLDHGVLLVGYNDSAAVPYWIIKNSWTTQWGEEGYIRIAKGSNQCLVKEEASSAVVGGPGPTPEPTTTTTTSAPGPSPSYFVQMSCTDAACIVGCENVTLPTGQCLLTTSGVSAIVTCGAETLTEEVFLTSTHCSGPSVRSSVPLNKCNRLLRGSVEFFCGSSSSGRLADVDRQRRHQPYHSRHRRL
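In this qHTS format, compounds are incubated with 1.5 nM cruzain for 15 min at room temperature before 2 uM Z-FR-AMC is added. Release of AMC is followed at 360/450 nm, and progress is taken as the 60 s fluorescence difference.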
Cruzain inh noDet = blocks cruzain activity in detergent-free assay | purified cruzain, Z-FR-AMC fluorescence, no detergent | P25779 | AID 1476 | 2.3% of 200,000 active | Potency, µM, for the others: max response, negative = inhibition, hits mostly inhibitors;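 also: potency is read from the fitted curve at half-maximal effect; plate controls were enzyme without inhibitor for no effect and buffer without enzyme for full effect; nearly all actives have a fitted effect of over 40% in size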
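Purified cruzain at 1.5 nM, pre-incubated 15 min with compound at room temperature in 100 mM sodium acetate pH 5.5, 5 mM DTT, 0.00005% Triton X-100. Reaction started with 2 uM Z-FR-AMC; AMC fluorescence increase over 60 s gives rate.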
NS1 inh = blocks influenza NS1 protein function. AID 2326. 0.4% of 270,000 active. Potency, µM (series often up to 46.1 µM), for the others: at the highest dose activity, positive = more growth; calls by dose curve; also: potency is read from the fitted curve at half-maximal effect; actives are rising curves; nearly all actives have a fitted effect of over 50% in size
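S. cerevisiae expressing influenza A NS1, grown in glucose, washed, then diluted 1:100 into pH 6.0 -URA galactose medium with 23 nl compound. Growth recovery read as OD600; NS1-free strain serves as control.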
Flu NS1 inh = influenza NS1 function inhibition validation | shares compounds with NS1 inh | influenza NS1 function cell assay, 15-point titration | activity change, negative = inhibition, % at 32.9 µM | 1,400 tested, under 10 active; calls by dose curve; also: 0% is about no effect
PR8 titer = influenza virus titer reduction, NS1 project; shares compounds with NS1 inh; AID 504647; 30% of 95 active; MDCK infected influenza A/PR/8/34, virus titer TCID50; hits give low values; virus titer (log TCID50), log10 TCID50 at 5 µM; call rule not given here
Starred values were filed as active, the others as inactive; ? = inconclusive; . = no result shown. The entries come from a sample that favours hits as a whole. Unless noted, calls follow the shape of the dose curve; as a rule, active = well fitted curve in the direction sought with a large enough effect; inconclusive = small, poorly fitted or top-dose-only effect, or another doubt; inactive = no such curve, though single readings can be large; an effect the other way counts as inactive or inconclusive.

SMILES	Cruzain Triton	Cruzain inh noDet	NS1 inh	Flu NS1 inh	others
O=C(NCc1cccs1)C1CCCN1C(=O)Nc1ccccc1Cl (stereo not given)	.	.	?	4	PR8 titer=8.5
Cc1ccc2sc(NC(=O)c3ccc(N4C(=O)CCC4=O)cc3)nc2c1C	2%	?	27%	.
CC(C)C[C@H](NC(=O)c1nc[nH]c1C(=O)N[C@@H](CC(C)C)C(=O)OC(C)(C)C)C(=O)OCc1ccccc1	.	.	16%	.
O=C(NCc1cn2ccsc2n1)c1cccc(C(F)(F)F)c1	-2%	-28%	2%	.
CCC(=O)Nc1nc(-c2ccc3c(c2)OCCO3)cs1	-2%	-4%	-9%	.
Oc1ccc(Nc2nc(-c3ccc(Cl)cc3)cs2)cc1	-15%	-28%	.	.
CC(C)(C)NC(=O)Cn1nnc(-c2ccc(OCc3c(F)cccc3Cl)cc2)n1	.	.	5%	.
CC(C)[C@H](CO)Nc1nc(Nc2cccc(Cl)c2)c2ncn(C(C)C)c2n1	-4%	?	.	.
COc1cc(C(c2c(C(=O)O)[nH]c3ccccc23)c2c(C(=O)O)[nH]c3ccccc23)ccc1OCc1ccccc1	.	.	6.3µM*	0
O=C(CSc1nc2ccccc2c2nc3ccccc3n12)NCc1ccco1	-5%	2%	2.8µM*	33
Cc1nn(-c2ccccc2)c2[nH]c(=O)c(CNCc3ccc4c(c3)OCO4)cc12	1%	-2%	7.9µM*	7
N#Cc1ccc(CN2CCC3(CC2)CCN(S(=O)(=O)c2ccccc2)CC3)cc1	0%	27%	.	.
O=C(Nc1ccc(Cl)cc1C(F)(F)F)C(Sc1nnc(-c2cccs2)o1)c1ccccc1 (stereo not given)	-2%	?	25%	.
CCc1ccc(CCN2CCCCC2)nc1	2%	7%	1%	.
CC(=O)N[C@H](Cc1ccc(O)cc1)C(=O)O	9%	-1%	4%	.
COc1cc(OC)c2c(=O)c(-c3ccccc3)coc2c1	-8%	-12%	.	.
CSc1nc(N)c2ncn([C@@H]3O[C@H](COP(=O)(O)OP(=O)(O)OP(=O)(O)O)[C@H](O)[C@H]3O)c2n1	-4%	9%	-1%	.
O=C(c1cnccn1)N1CCC2(CC1)CN(c1ncccn1)C2	-1%	9%	.	.
Cc1cccc(C(=O)Nc2ccc(-c3nc4cc(C(C)C)ccc4o3)cc2)c1	-2%	-13%	.	.
O=C(NN=C1CCCC1)c1ccccc1[N+](=O)[O-]	.	.	?	11
Cc1cc2cc(CNC(=O)c3ccc(S(=O)(=O)N(C)C)cc3)ccc2n1C	-7%	-23%	11µM*	25
Cc1ccc2cccc(NC(=O)c3ccc(-c4ccc(Cl)cc4Cl)o3)c2n1	1%	4%	.	.
Cc1nn2c(NCCCN3CCOCC3)c3c(nc2c1-c1ccccc1)CCC3	-2%	-5%	-5%	.
O=C(O)Cn1c(O)c(C2=c3ccccc3=NC2=O)sc1=O	.	.	5%	.
Cc1ccc2cc(C3C(C#N)=C(N)Oc4c3ccc3cccnc43)c(=O)[nH]c2c1 (stereo not given)	-7%	-13%	2.8µM*	8
SMILES	Cruzain Triton	Cruzain inh noDet	NS1 inh	Flu NS1 inh	others
O=C(Nc1ccncc1)c1cn(-c2ccccc2)nc1-c1cccs1	-4%	-8%	-1%	.
COc1ccc(OC)c(CNC(=O)c2ccc(NC(=O)c3nsc4ccccc34)cc2)c1	0%	?	.	.
O=C(NCc1cccnc1)c1ccc(S(=O)(=O)N2CCOCC2)cc1	3%	-5%	4%	.
CCN1C(=O)C(Cc2nc3ccccc3c(=O)n2-c2cccc(C)c2)c2ccccc21 (stereo not given)	-7%	2%	.	.
Cc1cc(C)nc(NC(=O)CSc2nc3cc(Cl)ccc3s2)n1	-3%	6%	-9%	.
Cc1cc(NC(=O)/C=C/c2cccc(F)c2)n(-c2nc3ccccc3[nH]2)n1	-5%	-5%	20%	.
COC(=O)c1ccc(CSc2nnc(SCc3ccc(C(=O)OC)o3)s2)o1	-6%	-3%	-18%	.
Cc1c(-c2nnc(SCC(=O)Nc3ccc(Cl)cc3)o2)nnn1-c1ccc(F)cc1	-1%	7%	.	.
Cc1nc2c(ncn2-c2ccccc2)c(=O)n1NC(=O)CN1CCN(C)CC1	.	.	3.5µM*	-22
CCCC(c1nnnn1CCC(C)C)N1CCC(C(N)=O)CC1 (stereo not given)	1%	-14%	1.1µM*	0
CCC(=O)N1CCCc2cc(S(=O)(=O)N3CCC(C(=O)Nc4ccc(F)c(F)c4)CC3)ccc21	-3%	-7%	.	.
COc1ccc(NC(=O)c2cc(-c3ccco3)on2)c(OC)c1	.	.	?	-15
COc1ccccc1C(=O)NNC(=S)NC(=O)c1sc2ccccc2c1Cl	8%	10µM*	?	?
O=C(NCc1ccc2[nH]c3c(c2c1)CCCC3)c1ccc(S(=O)(=O)N2CCCC2)cc1	-5%	?	13µM*	7	PR8 titer=7*
O=C(O)CC(c1cccc2ccccc12)N1Cc2ccccc2C1=O (stereo not given)	.	.	?	15
COCCNC(=O)c1ccc2c(c1)N(Cc1cccc(Cl)c1)C(=O)c1ccccc1S2=O (stereo not given)	-2%	12%	.	.
CCCCCCCCCCCCCCCCOCC(COP(=O)([O-])OCC[N+](C)(C)C)OC (stereo not given)	0%	14%	.	.
CCc1ccccc1NC(=O)COc1ccc2c(=O)c(Oc3cc(C)ccc3C)coc2c1	-5%	?	-4%	.
CC(O)/C=C/c1cccc[n+]1C (stereo not given)	2%	-7%	13µM*	-7
O=C(Nc1nc(-c2cccs2)cs1)c1ccco1	.	.	-31%	.
Cc1cc(C)cc(O)c1	-3%	0%	.	.
COCCCNC(=O)C(Cc1ccccc1)NS(=O)(=O)c1ccc2c(c1)c(=O)n(C)c(=O)n2C (stereo not given)	1%	-8%	1%	.
NNC(=O)c1oc2nc(-c3ccccc3)cc(-c3ccccc3)c2c1N	.	.	10µM*	23
O=C(COC(=O)c1ccc[nH]c1=O)Nc1ccc(S(=O)(=O)N2CCCC2)cc1	.	.	11µM*	3	PR8 titer=7.7
Cc1cc(NC(=O)/C=C/c2cccc(Cl)c2)n(-c2nc3ccccc3[nH]2)n1	-2%	-27%	1.8µM*	7
SMILES	Cruzain Triton	Cruzain inh noDet	NS1 inh	Flu NS1 inh	others
CC(C)(C)C1CCc2onc(C(=O)Nc3ccc(F)cc3F)c2C1 (stereo not given)	-1%	-2%	?	?
CCN(CC)CCCn1c(-c2ccccc2)nc2c(NCCOC)nc(C)nc21	5%	9%	.	.
CC(=O)Nc1cccc(-c2cn3ccccc3n2)c1	.	.	-3%	.
CCc1ccc(-n2nc(CO)c(C(=O)NCCCc3ccccc3)n2)cc1	-2%	0%	.	.
Nc1cccc(Cl)c1	0%	5%	.	.
Cc1ccc(C(=O)O)cc1NC(=S)NC(=O)C(c1ccccc1)c1ccccc1	-12%	18%	?	6
O=C(c1cccc(F)c1)N1CCC2(CC1)CN(c1ccccn1)C2	-9%	-10%	.	.

Screening results from PubChem BioAssay.
